{
  "source": "PubChem BioAssay",
  "key": {"[1]": {"biological_target": "Tumor necrosis factor receptor superfamily member 10B (Homo sapiens) (UniProt O14763)", "sequence (O14763 whole entry, looked up)": "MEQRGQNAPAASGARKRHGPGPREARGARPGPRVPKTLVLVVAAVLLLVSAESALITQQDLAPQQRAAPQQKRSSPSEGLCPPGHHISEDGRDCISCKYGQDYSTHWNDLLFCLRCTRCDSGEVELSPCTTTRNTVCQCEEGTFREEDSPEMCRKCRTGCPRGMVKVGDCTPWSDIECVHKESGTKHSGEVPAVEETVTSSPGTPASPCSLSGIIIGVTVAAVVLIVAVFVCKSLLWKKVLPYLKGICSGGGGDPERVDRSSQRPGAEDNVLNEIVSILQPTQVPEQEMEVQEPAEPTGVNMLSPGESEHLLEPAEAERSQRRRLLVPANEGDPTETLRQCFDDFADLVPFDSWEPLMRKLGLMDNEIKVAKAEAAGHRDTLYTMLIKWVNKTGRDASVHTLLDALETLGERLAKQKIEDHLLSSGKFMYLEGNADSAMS", "assay": "caspase-8 TRAIL sensitization, hit retest, confirmation, cell-based, NB7+caspase-8, with/without TRAIL, luminescence panel (AID 651596)", "conditions": "NB7 neuroblastoma + caspase-8, TRAIL sensitization, luminescence viability, with TRAIL, mean of runs, at 10 µM, stronger effect = higher value; in the data active = activity above about 50%; inactive = the rest"}, "[2]": {"assay": "caspase-8 TRAIL sensitization, hit retest, confirmation, cell-based, NB7+caspase-8, with/without TRAIL, luminescence panel (AID 651596)", "conditions": "NB7 neuroblastoma + caspase-8, without TRAIL, luminescence viability, without TRAIL, mean of runs, at 10 µM"}, "[3]": {"biological_target": "Tumor necrosis factor receptor superfamily member 10B (Homo sapiens) (UniProt O14763)", "assay": "TRAIL sensitizers in caspase-8 expressing neuroblastoma cells, dose response, NB7 cells plus caspase-8, luminescence, panel (AID 652002)", "conditions": "NB7 neuroblastoma +caspase-8, TRAIL sensitization, luminescence viability, NB7+Caspase-8, with TRAIL, run 1; at 12.5 µM (top of the series)"}, "[4]": {"biological_target": "Tumor necrosis factor receptor superfamily member 10B (Homo sapiens) (UniProt O14763)", "assay": "TRAIL sensitizers in caspase-8 expressing neuroblastoma cells, dose response, NB7 cells plus caspase-8, luminescence, panel (AID 652002)", "conditions": "NB7 neuroblastoma +caspase-8, TRAIL sensitization, luminescence viability, NB7+Caspase-8, with TRAIL, run 2; at 12.5 µM (top of the series)"}, "[5]": {"assay": "TRAIL sensitizers in caspase-8 expressing neuroblastoma cells, dose response, NB7 cells plus caspase-8, luminescence, panel (AID 652002)", "conditions": "NB7 neuroblastoma +caspase-8, no TRAIL, compound-alone cytotoxicity counter-screen, luminescence viability, NB7+Caspase-8, run 1; at 12.5 µM (top of the series)"}, "[6]": {"assay": "TRAIL sensitizers in caspase-8 expressing neuroblastoma cells, dose response, NB7 cells plus caspase-8, luminescence, panel (AID 652002)", "conditions": "NB7 neuroblastoma +caspase-8, no TRAIL, compound-alone cytotoxicity counter-screen, luminescence viability, NB7+Caspase-8, run 2; at 12.5 µM (top of the series)"}},
  "data": [
    {"molecule": "C[C@]12CC[C@H]3C(CCC4(O)CC(O)CC[C@]34C=O)C1=CC[C@H]2c1ccc(=O)oc1", "note": "(stereo partly specified)", "values": [
      {"measurement": "activity", "setting": "[1]", "result": 70.2, "unit": "%"},
      {"measurement": "activity", "setting": "[2]", "result": 55.2, "unit": "%"}
    ]},
    {"molecule": "CCCOC(=O)c1ccc(-[n+]2c(-c3ccccc3)cc(-c3ccccc3)cc2-c2ccccc2)cc1", "values": [
      {"measurement": "activity", "setting": "[1]", "result": 74.7, "unit": "%"},
      {"measurement": "activity", "setting": "[2]", "result": 68.3, "unit": "%"}
    ]},
    {"molecule": "CCCCCCCCCCCCCCCC[N+](C)(C)C", "values": [
      {"measurement": "activity", "setting": "[1]", "result": 96.8, "unit": "%"},
      {"measurement": "activity", "setting": "[2]", "result": 96.8, "unit": "%"}
    ]},
    {"molecule": "Nc1ncnc2c1ccn2[C@@H]1O[C@H](CO)[C@@H](O)[C@H]1O", "values": [
      {"measurement": "activity", "setting": "[1]", "result": 97.7, "unit": "%"},
      {"measurement": "activity", "setting": "[2]", "result": 97.9, "unit": "%"}
    ]},
    {"molecule": "C=CCn1c(O)c(C(C)=NCc2cc(OC)cc(OC)c2)c(=O)[nH]c1=O", "values": [
      {"measurement": "activity", "setting": "[1]", "result": 79.5, "unit": "%"},
      {"measurement": "activity", "setting": "[2]", "result": 84.8, "unit": "%"}
    ]},
    {"molecule": "CC(=O)OC1C(=O)OCC23CCC4(C)OC4C2OC2CC(OC(=O)C=CC=CC(=O)OCCC1C)C3(C)C21CO1", "note": "(stereo unspecified)", "values": [
      {"measurement": "activity", "setting": "[1]", "result": 89.6, "unit": "%"},
      {"measurement": "activity", "setting": "[2]", "result": 92.9, "unit": "%"}
    ]},
    {"molecule": "CC12CCC3C(CCC4(O)CC(O)CCC34C=O)C1(O)CCC2C1=CC(=O)OC1", "note": "(stereo unspecified)", "values": [
      {"measurement": "activity", "setting": "[1]", "result": 82.5, "unit": "%"},
      {"measurement": "activity", "setting": "[2]", "result": 85.2, "unit": "%"}
    ]},
    {"molecule": "CC(=O)OCC12CC(OC(=O)CC(C)C)C(C)=CC1OC1C(O)C(OC(C)=O)C2(C)C12CO2", "note": "(stereo unspecified)", "values": [
      {"measurement": "activity", "setting": "[1]", "result": 93, "unit": "%"},
      {"measurement": "activity", "setting": "[2]", "result": 97.6, "unit": "%"}
    ]},
    {"molecule": "O=c1[nH]c2ccccc2n1C1CCN(C(c2cc3ccccc3o2)c2nnnn2Cc2ccccc2)CC1", "note": "(stereo unspecified)", "values": [
      {"measurement": "activity", "setting": "[1]", "result": 73.2, "unit": "%"},
      {"measurement": "activity", "setting": "[2]", "result": 75.7, "unit": "%"}
    ]},
    {"molecule": "CCOC(=O)[C@]12Cc3c(cc(OC)c(OC)c3OC)[C@H]1N(C1CCCCC1)C(=O)c1ccccc12", "values": [
      {"measurement": "activity", "setting": "[1]", "result": 95.8, "unit": "%"},
      {"measurement": "activity", "setting": "[2]", "result": 98, "unit": "%"}
    ]},
    {"molecule": "CCC(C)C1NC(=O)C(NC(=O)C(CC(C)C)N(C)C(=O)C2CCCN2C(=O)C(C)O)C(C)OC(=O)C(Cc2ccc(OC)cc2)N(C)C(=O)C2CCCN2C(=O)C(CC(C)C)NC(=O)[C@H](C)C(=O)[C@H](C(C)C)OC(=O)CC1O", "note": "(stereo partly specified)", "values": [
      {"measurement": "activity", "setting": "[1]", "result": 96.9, "unit": "%"},
      {"measurement": "activity", "setting": "[2]", "result": 98.2, "unit": "%"}
    ]},
    {"molecule": "Cc1ccc(-c2cc(-c3ccccc3)cc(-c3ccccc3)[n+]2-c2ccccc2)cc1", "values": [
      {"measurement": "activity", "setting": "[1]", "result": 96.6, "unit": "%"},
      {"measurement": "activity", "setting": "[2]", "result": 87.8, "unit": "%"}
    ]},
    {"molecule": "CC1CC(C)CC(C)C(O)C(C#N)=CC=CCC(C2CCCC2C(=O)O)OC(=O)CC(O)C(C)C1", "note": "(stereo unspecified)", "values": [
      {"measurement": "activity", "setting": "[1]", "result": 94, "unit": "%"},
      {"measurement": "activity", "setting": "[2]", "result": 98.7, "unit": "%"}
    ]},
    {"molecule": "CNC(=O)Oc1ccc(-c2cn3cc(C)ccc3n2)cc1", "values": [
      {"measurement": "activity", "setting": "[1]", "result": 95.7, "unit": "%"},
      {"measurement": "activity", "setting": "[2]", "result": 95.5, "unit": "%"}
    ]},
    {"molecule": "CC1=CC2OC3CC4OC(=O)C=CC=CC(C(C)O)OCC(O)C5(C)OC5C(=O)OCC2(CC1O)C4(C)C31CO1", "note": "(stereo unspecified)", "values": [
      {"measurement": "activity", "setting": "[1]", "result": 93, "unit": "%"},
      {"measurement": "activity", "setting": "[2]", "result": 98.3, "unit": "%"}
    ]},
    {"molecule": "ClCCN(CCCl)c1ccc(-n2cnc3c(Cl)ncnc32)cc1", "values": [
      {"measurement": "activity", "setting": "[1]", "result": 96.3, "unit": "%"},
      {"measurement": "activity", "setting": "[2]", "result": 98.2, "unit": "%"}
    ]},
    {"molecule": "CCOC(=O)[C@]12Cc3cc(Cl)ccc3[C@H]1N(C(C)C)C(=O)c1ccccc12", "values": [
      {"measurement": "activity", "setting": "[1]", "result": 79.3, "unit": "%"},
      {"measurement": "activity", "setting": "[2]", "result": 85.9, "unit": "%"}
    ]},
    {"molecule": "CCOC(=O)C(=CNc1ccc(C(O)(C(=O)OCC)C(F)(F)F)cc1C)C(=O)OCC", "note": "(stereo unspecified)", "values": [
      {"measurement": "activity", "setting": "[1]", "result": -5.97, "unit": "%"},
      {"measurement": "activity", "setting": "[2]", "result": 6.08, "unit": "%"}
    ]},
    {"molecule": "CCOC(=O)[C@]12Cc3ccc(C)cc3[C@H]1N(C1CCCCC1)C(=O)c1ccccc12", "values": [
      {"measurement": "activity", "setting": "[1]", "result": 90.7, "unit": "%"},
      {"measurement": "activity", "setting": "[2]", "result": 90.5, "unit": "%"}
    ]},
    {"molecule": "CC(C)N(C(=O)CCl)c1ccccc1", "values": [
      {"measurement": "activity", "setting": "[1]", "result": 98, "unit": "%"},
      {"measurement": "activity", "setting": "[2]", "result": 98.3, "unit": "%"}
    ]},
    {"molecule": "CCCCCN1C(=O)c2ccccc2[C@@]2(C(=O)OCC)Cc3cc(OC)ccc3[C@@H]12", "values": [
      {"measurement": "activity", "setting": "[1]", "result": 47.4, "unit": "%"},
      {"measurement": "activity", "setting": "[2]", "result": 63, "unit": "%"}
    ]},
    {"molecule": "CC1CCC(C(C)C)C(OC(=O)Cn2c(COc3ccccc3)[n+](C)c3ccccc32)C1", "note": "(stereo unspecified)", "values": [
      {"measurement": "activity", "setting": "[1]", "result": 66.9, "unit": "%"},
      {"measurement": "activity", "setting": "[2]", "result": 57.7, "unit": "%"}
    ]},
    {"molecule": "Cc1cccc(C)c1-n1nnnc1C(CCc1ccccc1)N1CCC(n2c(=O)[nH]c3ccccc32)CC1", "note": "(stereo unspecified)", "values": [
      {"measurement": "activity", "setting": "[1]", "result": 90.2, "unit": "%"},
      {"measurement": "activity", "setting": "[2]", "result": 82, "unit": "%"}
    ]},
    {"molecule": "CCCC1(CCC)C(=O)NC(=NCc2ccccc2)NC1=O", "values": [
      {"measurement": "activity", "setting": "[1]", "result": 51.6, "unit": "%"},
      {"measurement": "activity", "setting": "[2]", "result": 20.8, "unit": "%"},
      {"measurement": "activity, % sensitization", "setting": "[3]", "result": -11.1, "unit": "%"},
      {"measurement": "activity, % sensitization", "setting": "[4]", "result": 5.29, "unit": "%"},
      {"measurement": "activity, % sensitization", "setting": "[5]", "result": -4.21, "unit": "%"},
      {"measurement": "activity, % sensitization", "setting": "[6]", "result": -22.9, "unit": "%"}
    ]},
    {"molecule": "Cc1ccccc1-[n+]1c(-c2ccccc2)cc(-c2ccccc2)cc1-c1ccccc1", "values": [
      {"measurement": "activity", "setting": "[1]", "result": 75.7, "unit": "%"},
      {"measurement": "activity", "setting": "[2]", "result": 64.1, "unit": "%"}
    ]},
    {"molecule": "CNC(=O)O/N=C(\\N)Cc1csc2ccc(Cl)cc12", "values": [
      {"measurement": "activity", "setting": "[1]", "result": 87.3, "unit": "%"},
      {"measurement": "activity", "setting": "[2]", "result": 91.2, "unit": "%"}
    ]}
  ]
}
